About 83,000 compounds went through this panel and 20% of them were active in at least one assay; those are over-represented in the sample as a whole.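 For each line, cells grew in 96-well plates with the test compound present at a single concentration for 48 hours.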 Activity calls are given as the source filed them. The calls were made as follows: active = growth percent below 10; inactive = the rest.
Key:
Assay in all cases: NCI-60 one-dose screen, 48 h (100 = growth as untreated, 0 = no growth, -100 = all killed)
Conditions in all cases: 10 µM unless noted
HCT-15 colon = tested on: HCT-15 colon
HT29 colon = tested on: HT29 colon
SNB-75 CNS = tested on: SNB-75 CNS
SNB-19 CNS = tested on: SNB-19 CNS
U251 CNS = tested on: U251 CNS
PC-3 prostate = tested on: PC-3 prostate
SK-MEL-5 melanoma = tested on: SK-MEL-5 melanoma
UACC-62 melanoma = tested on: UACC-62 melanoma
SK-MEL-28 melanoma = tested on: SK-MEL-28 melanoma
SK-MEL-2 melanoma = tested on: SK-MEL-2 melanoma
EKVX NSCLC = tested on: EKVX NSCLC
SN12C renal = tested on: SN12C renal
UO-31 renal = tested on: UO-31 renal
TK-10 renal = tested on: TK-10 renal
ACHN renal = tested on: ACHN renal
CAKI-1 renal = tested on: CAKI-1 renal
A498 renal = tested on: A498 renal
CCRF-CEM leukemia = tested on: CCRF-CEM leukemia
MOLT-4 leukemia = tested on: MOLT-4 leukemia

Measured: growth

NC1=C(C/C(N)=N\O)C(c2ccccc2Cl)c2c(ccc3ccccc23)O1 (stereo not drawn)
inactive: HCT-15 colon 47.7% | HT29 colon 97.1% | SNB-75 CNS 75.2% | SNB-19 CNS 86.8% | U251 CNS 91.3% | PC-3 prostate 74.2% | SK-MEL-5 melanoma 86.8% | UACC-62 melanoma 52.2% | SK-MEL-28 melanoma 80.2% | SK-MEL-2 melanoma 90.4% | EKVX NSCLC 80.9% | SN12C renal 91.3% | UO-31 renal 58.6% | TK-10 renal 180% | ACHN renal 83% | CAKI-1 renal 49.5% | A498 renal 96.8% | CCRF-CEM leukemia 79.8% | MOLT-4 leukemia 76%

COc1ccc2[nH]cc(-c3nc(-c4c[nH]c5ncccc45)cs3)c2c1
active: HCT-15 colon -34.8% | CAKI-1 renal 4.05% | MOLT-4 leukemia 8.76%
inactive: HT29 colon 12.1% | SNB-75 CNS 19.5% | SNB-19 CNS 77.4% | U251 CNS 34.8% | PC-3 prostate 44.2% | SK-MEL-5 melanoma 48.2% | UACC-62 melanoma 50.4% | SK-MEL-28 melanoma 69.9% | SK-MEL-2 melanoma 32.9% | EKVX NSCLC 64.4% | SN12C renal 53.2% | UO-31 renal 15.1% | TK-10 renal 31.9% | ACHN renal 19.8% | A498 renal 10.9% | CCRF-CEM leukemia 28.3%

COc1ccc(/C=C/C(=O)c2ccc([N+](=O)[O-])cc2)cc1
inactive: HCT-15 colon 104% | HT29 colon 95.3% | SNB-75 CNS 104% | SNB-19 CNS 96.9% | U251 CNS 97.5% | PC-3 prostate 92% | SK-MEL-5 melanoma 105% | UACC-62 melanoma 88% | SK-MEL-28 melanoma 112% | SK-MEL-2 melanoma 98.9% | EKVX NSCLC 128% | SN12C renal 102% | UO-31 renal 89.9% | TK-10 renal 101% | ACHN renal 108% | CAKI-1 renal 123% | A498 renal 107% | CCRF-CEM leukemia 85.3% | MOLT-4 leukemia 86.3%

O=C1/C(=C\c2ccc(Br)o2)SC(=S)N1CCc1ccc(O)cc1
active: UO-31 renal -48.4%
inactive: HCT-15 colon 72.1% | HT29 colon 114% | SNB-75 CNS 65.6% | SNB-19 CNS 88.1% | U251 CNS 96.5% | PC-3 prostate 77.2% | SK-MEL-5 melanoma 99.2% | UACC-62 melanoma 64% | SK-MEL-28 melanoma 55.3% | SK-MEL-2 melanoma 103% | EKVX NSCLC 81.4% | SN12C renal 86.9% | TK-10 renal 92.8% | ACHN renal 49.8% | CAKI-1 renal 27.8% | A498 renal 108% | CCRF-CEM leukemia 21.8% | MOLT-4 leukemia 64.3%

O=C(O)/C(=C/c1ccc(O)cc1)c1ccccc1
inactive: HCT-15 colon 104% | HT29 colon 104% | SNB-75 CNS 88.4% | SNB-19 CNS 99.7% | U251 CNS 93.7% | PC-3 prostate 90.4% | SK-MEL-5 melanoma 95.5% | UACC-62 melanoma 107% | SK-MEL-28 melanoma 102% | SK-MEL-2 melanoma 105% | EKVX NSCLC 105% | SN12C renal 96.9% | UO-31 renal 68.9% | TK-10 renal 98.3% | ACHN renal 101% | CAKI-1 renal 104% | A498 renal 93.2% | CCRF-CEM leukemia 94.5% | MOLT-4 leukemia 97.5%

COc1cc(-c2c(C#N)c(-c3cccs3)nc3c2c(-c2ccccc2)nn3-c2ccccc2)ccc1O
inactive: HCT-15 colon 73.5% | HT29 colon 74.8% | SNB-75 CNS 79.8% | SNB-19 CNS 98.9% | U251 CNS 78.3% | PC-3 prostate 66% | SK-MEL-5 melanoma 94.9% | UACC-62 melanoma 83.5% | SK-MEL-28 melanoma 96.1% | SK-MEL-2 melanoma 81% | EKVX NSCLC 79.9% | SN12C renal 89.2% | UO-31 renal 89.1% | TK-10 renal 101% | ACHN renal 86.1% | CAKI-1 renal 66.6% | A498 renal 106% | CCRF-CEM leukemia 83.2% | MOLT-4 leukemia 59.9%

CC(=O)Oc1ccccc1C(=O)/C=C/c1cccc([N+](=O)[O-])c1
inactive: HCT-15 colon 54.9% | HT29 colon 48.8% | SNB-75 CNS 60.2% | SNB-19 CNS 81.1% | U251 CNS 54.3% | PC-3 prostate 71.1% | SK-MEL-5 melanoma 89.3% | UACC-62 melanoma 85.7% | SK-MEL-28 melanoma 95.6% | SK-MEL-2 melanoma 96.2% | EKVX NSCLC 75.6% | SN12C renal 78.9% | TK-10 renal 134% | ACHN renal 75.3% | CAKI-1 renal 67.6% | A498 renal 92.6% | MOLT-4 leukemia 50.8%
active: UO-31 renal -28.1% | CCRF-CEM leukemia 5.04%
